PubChem BioAssay (NCI)
This is part of a sample that, as a whole, favours compounds with a hit. Of some 79,000 tested, about 15% had one in any assay. Calls of active or inactive are those of the source. Rule as the data show it: active = growth inhibition above about 70%; inactive = the rest.

Key:
[1] = NCI Yeast Anticancer Drug Screen. Data for the rad52 strain (AID 147);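 also: 0% = growth of vehicle-treated control cultures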; conditions: S. cerevisiae rad52 mutant growth inhibition, active compounds read high
Outline: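 Measured: yeast growth inhibition. System: strain with a defined DNA damage repair alteration. Reference: vehicle-treated control cultures.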

[2] = NCI Yeast Anticancer Drug Screen. Data for the wt1 strain (AID 149);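 also: 0% = growth of vehicle-treated wt1 cultures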; conditions: S. cerevisiae wt1 strain (SPY 50644) growth inhibition, active compounds read high
Outline: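 wt1 yeast, compound-treated; % growth inhibition vs vehicle control.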

[3] = NCI Yeast Anticancer Drug Screen. Data for the rad50EPP+ strain (AID 151);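 also: 0% = growth of vehicle-treated control cultures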; conditions: S. cerevisiae rad50 mutant strain, active compounds read high
Outline: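 One strain with a rad50 alteration (rad50EPP+) was compound-treated, its growth then compared to that of vehicle controls.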

[4] = NCI Yeast Anticancer Drug Screen. Data for the rad50 strain (AID 155);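 also: 0% = growth of vehicle-only cultures of the same strain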; conditions: S. cerevisiae rad50 strain growth inhibition, active compounds read high
Outline: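 Genetically altered yeast (DNA repair pathway); compound treatment; growth inhibition vs vehicle ctrl.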

[5] = NCI Yeast Anticancer Drug Screen. Data for the mec2-1 strain (AID 157); conditions: S. cerevisiae mec2-1 strain, active compounds read high
Outline: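 Test agents were screened against the mec2-1 yeast strain, with defined DNA repair or cell cycle alteration. Growth was scored as inhibition against vehicle-only controls.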

[6] = NCI Yeast Anticancer Drug Screen. Data for the rad14 strain (AID 159);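 also: 0% = growth of vehicle-treated control cultures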; conditions: S. cerevisiae rad14 strain growth inhibition, active compounds read high
Outline: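 Test compounds were applied to a repair-deficient yeast strain. Its growth was then compared with that of cultures given vehicle alone, and inhibition was expressed relative to those controls.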

[7] = NCI Yeast Anticancer Drug Screen. Data for the sgs1 mgt1 strain (AID 161);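 also: 0% = growth of cultures given vehicle only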; conditions: S. cerevisiae sgs1 mgt1 strain, active compounds read high
Outline: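 Mutant yeast exposed to compound; growth scored against vehicle-only wells.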

[8] = NCI Yeast Anticancer Drug Screen. Data for the CLN2oe strain (AID 163);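 also: 0% = growth of vehicle-only control cultures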; conditions: S. cerevisiae CLN2oe strain, active compounds read high
Outline: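 Here, growth inhibition in a cell-cycle-altered yeast strain after compound exposure was quantified against vehicle control growth.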

[9] = NCI Yeast Anticancer Drug Screen. Data for the cln2 rad14 strain (AID 165);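 also: 0% = growth equal to vehicle treated cultures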; conditions: S. cerevisiae cln2 rad14 strain, active compounds read high
Outline: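 Growth of compound-exposed yeast (cln2 rad14 genotype) measured and expressed as inhibition relative to vehicle.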

[10] = NCI Yeast Anticancer Drug Screen. Data for the bub3 strain (AID 167); conditions: S. cerevisiae bub3 mutant strain, active compounds read high
Outline: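 Yeast carrying a defined mutation is treated with each compound, and growth is compared with that of vehicle-exposed cells to give inhibition.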

[11] = NCI Yeast Anticancer Drug Screen. Data for the wt2 strain (AID 169);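 also: 0% = growth of vehicle-treated yeast cultures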; conditions: S. cerevisiae wt2 strain growth inhibition, active compounds read high
Outline: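 Genetically defined yeast strains from a DNA-repair/cell-cycle panel were used. Compound-exposed yeast growth was measured, and the inhibition was calculated relative to vehicle treatment.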

[12] = NCI Yeast Anticancer Drug Screen. Data for the mlh1 strain (AID 171);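 also: 0% = growth of vehicle-treated control cultures of the same strain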; conditions: S. cerevisiae mlh1 strain growth inhibition, active compounds read high
Outline: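 Here the genetically defined yeast mutant is grown with each compound, and the extent to which its growth falls below that of vehicle-exposed cells is reported.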

[13] = NCI Yeast Anticancer Drug Screen. Data for the sgs1 strain (AID 173);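 also: 0% = growth of vehicle-only control cultures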; conditions: S. cerevisiae sgs1 mutant, active compounds read high
Outline: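 Relative growth inhibition, referenced to vehicle, was determined in a yeast strain with a defined alteration affecting DNA damage repair or cell cycle control after compound exposure.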

[14] = NCI Yeast Anticancer Drug Screen. Data for the mlh1 rad18 strain (AID 175); conditions: S. cerevisiae mlh1 rad18 strain growth inhibition, active compounds read high
Outline: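 In this whole-cell yeast screen, a strain with altered DNA damage repair is challenged with compound, and its growth is measured against matched vehicle-treated controls.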

[15] = NCI Yeast Anticancer Drug Screen. Data for the rad18 strain (AID 177); conditions: S. cerevisiae rad18 mutant growth inhibition, active compounds read high
Outline: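 Screen uses a yeast strain with a defined lesion in DNA damage repair; compound effect is read as loss of growth compared to untreated vehicle cultures.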

[16] = at 5.0 µM (retest, dose inferred, filed as 0.5)
[17] = at 50.0 µM (retest, dose inferred, filed as 5.0)

Measured: growth inhibition

C/C(=N\NC(=S)NC1CCCC1)c1ccccn1
active: [1]; at 3.7 µM 78% | [1]; at 11.0 µM 99% | [1]; at 33.0 µM 99% | [1]; at 100.0 µM 99% | [2]; at 3.7 µM 75% | [2]; at 11.0 µM 99% | [2]; at 33.0 µM 99% | [2]; at 100.0 µM 99% | [3]; at 11.0 µM 90% | [3]; at 33.0 µM 98% | [3]; at 100.0 µM 97% | [4]; at 3.7 µM 77% | [4]; at 11.0 µM 98% | [4]; at 33.0 µM 99% | [4]; [17] 99% | [4]; at 50.0 µM 79.2% | [4]; at 100.0 µM 98% | [5]; at 3.7 µM 77% | [5]; at 11.0 µM 99% | [5]; at 33.0 µM 99% | [5]; [17] 97% | [5]; at 50.0 µM 86% | [5]; at 100.0 µM 99% | [6]; at 3.7 µM 87% | [6]; at 11.0 µM 99% | [6]; at 33.0 µM 99% | [6]; at 100.0 µM 99% | [7]; [17] 99% | [7]; at 50.0 µM 92% | [8]; at 3.7 µM 84% | [8]; at 11.0 µM 99% | [8]; at 33.0 µM 99% | [8]; at 100.0 µM 99% | [9]; [17] 100% | [9]; at 50.0 µM 90.3% | [10]; at 11.0 µM 99% | [10]; at 33.0 µM 99% | [10]; [17] 98% | [10]; at 50.0 µM 91% | [10]; at 100.0 µM 99% | [11]; at 3.7 µM 71% | [11]; at 11.0 µM 99% | [11]; at 33.0 µM 99% | [11]; at 100.0 µM 99% | [12]; at 3.7 µM 71% | [12]; at 11.0 µM 98% | [12]; at 33.0 µM 98% | [12]; at 100.0 µM 98% | [13]; at 3.7 µM 79% | [13]; at 11.0 µM 99% | [13]; at 33.0 µM 99% | [13]; at 100.0 µM 99% | [14]; [17] 98% | [14]; at 50.0 µM 91.5% | [15]; at 3.7 µM 79% | [15]; at 11.0 µM 98% | [15]; at 33.0 µM 99% | [15]; at 100.0 µM 95%
inactive: [1]; at 1.2 µM -5% | [2]; at 1.2 µM 3% | [3]; at 1.2 µM -6% | [3]; at 3.7 µM 14% | [4]; at 1.2 µM -5% | [4]; [16] 23% | [5]; at 1.2 µM 2% | [5]; [16] 33% | [6]; at 1.2 µM -9% | [7]; [16] 13% | [8]; at 1.2 µM -6% | [9]; [16] 41% | [10]; at 1.2 µM -5% | [10]; at 3.7 µM 64% | [10]; [16] 9% | [11]; at 1.2 µM -3% | [12]; at 1.2 µM -3% | [13]; at 1.2 µM 0% | [14]; [16] 13% | [15]; at 1.2 µM -5%
